TRPM1 prom inh: MITF TRPM1 promoter inhibition in SK-MEL-5 cells; SK-MEL-5 TRPM1 promoter luciferase, 24 h; inhibition, % at 12.5 µM; 330,000 tested, 0.83% active; AID 488899;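 active = mean inhibition across replicates of 60% or more, whatever share of single replicates reaches that level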
EBV LMP1 NFkB: Epstein-Barr LMP1 NF-kappaB reporter inhibition; LMP1-induced NF-kappaB luciferase reporter cells, luminescence; inhibition, % at 12.5 µM; 350,000 tested, 0.69% active; in the data active = inhibition above about 41%;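 also: 0% = neutral control wells and 100% = reference inhibitor control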
CF NFkB block: inhibitors of cystic fibrosis induced NF-kB. KKLEB NF-kB-GFP reporter, PAF-induced, GFP fluorescence overnight. AID 588850. inhibition, % at 5 µM. 360,000 tested, 0.86% active;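 active = at least 50% inhibition at 5 µM, scaled per plate between neutral and stimulator controls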;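 also: PAF is a Pseudomonas aeruginosa culture filtrate used as stimulus; plate controls were PAF-stimulated DMSO wells for no effect and unstimulated DMSO wells for full effect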
Peg3 promoter: reduces Peg3 promoter-driven luciferase expression in HeLa; HeLa PEG-Prom luciferase reporter, luminescence, overnight; inhibition, % at 20 µM; 360,000 tested, 1.7% active;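 active = inhibition of at least 50% at 20 µM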
HIF-2a block: HIF-2a inhibition. 786-0 RCC cells HIF-2a reporter, luciferase luminescence, overnight. inhibition, % at 18.8 µM. 360,000 tested, 0.72% active;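 active = inhibition of the luminescence signal of 40% or more relative to plate controls, in a single-dose primary screen at 18.75 µM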
KKLEB cytotox: CF airway cell cytotoxicity counter-screen | KKLEB CF airway cells viability, ATPlite luminescence, overnight; active compounds read low; cells stimulated with P. aeruginosa culture filtrate | activity change (cytotoxicity), % at 5 µM | 360,000 tested, 0.36% active;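 active = corrected activity change at or below -50% at 5 µM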
* marks the source's active call; other numbers are inactive results; ? = inconclusive; · = not tested or not shown. Rows were chosen to be rich in hits. Some 3% of all compounds tested hit in one or more screens of this group.

SMILES	TRPM1 prom inh	EBV LMP1 NFkB	CF NFkB block	Peg3 promoter	HIF-2a block	KKLEB cytotox
O=C(O)CCC(=O)NCCC1=c2ccccc2=N/C1=C\c1c(O)n(Cc2ccc(F)cc2)c(=S)[nH]c1=O	25	-3	24	-21	-28	-5
CC(=O)OC1CCC2(C)C(=CC(=O)C3C2CCC2(C)C(OC(C)=O)CCC32)C1 (stereo not given)	-9	3	-22	1	4	5
CCCCCCCn1c(=O)c(C(=O)Nc2cnccn2)c(O)c2ccccc21	55	34	3	29	-5	-1
Cc1c(CCC(=O)N2C[C@H]3C[C@@H](C2)c2cccc(=O)n2C3)c(=O)oc2c(C)c(O)ccc12	·	·	-7	-7	-1	-3
COc1cc2cc(C(=O)N3CC(COS(C)(=O)=O)c4ccc(O)cc43)[nH]c2c(OC)c1OC (stereo not given)	110*	90*	88*	99*	83*	-96*
COc1ccc(-n2nnnc2C(c2cc3ccccc3o2)N2CCC(n3c(=O)[nH]c4ccccc43)CC2)cc1 (stereo not given)	·	·	11	92*	-5	-15
C=C1[C@@H](C)[C@H]2[C@H](Cc3ccccc3)NC(=O)[C@]23OC(=O)/C=C/[C@H](O)CCC[C@@H](C)C/C=C/[C@H]3[C@@H]1O	14	23	81*	64*	-15	-37
Cc1ccc(OCCOc2cccc(C=C3C(=O)NC(=O)NC3=O)c2)c(C)c1	-6	45*	-7	-58	55*	2
C=C1C(C)C2C(Cc3ccccc3)NC(=O)C23C(OC(C)=O)C=CC(C)(O)CC(C)CC=CC3C1O (stereo not given)	-1	-47	53*	-16	10	-67*
CCCCCCCSc1cc(OC)c(CCN(C)C)cc1OC	-3	-12	5	104*	6	-5
O=C1NC(=O)C(CCc2ccncc2)(Cc2cccc(Cl)c2Cl)C(=O)N1c1ccc(Br)cc1 (stereo not given)	12	-3	28	57*	24	-22
CN(C)c1ccc(/C=C/C=C2/C(=O)NC(=O)N(c3ccccc3)C2=O)cc1	83*	-54	70*	103*	3	-27
COc1ccccc1CCNCc1ccc(OC)c(OC)c1OC	·	6	-6	0	13	-2
CC(O)C1C=CC=CC(=O)OC2CC3OC4C5OC5(C)C(O)CC4(COC(=O)C(O)C(C)CCO1)C2(C)C31CO1 (stereo not given)	79*	88*	83*	105*	66*	-13
CCCNC(=O)c1c(N)n(Cc2ccc3c(c2)OCO3)c2nc3ccccc3nc12	-1	-4	51*	41	11	-64*
O=c1[nH]c2ccccc2n1C1CCN(C(c2cccs2)c2nnnn2Cc2ccccc2)CC1 (stereo not given)	·	·	86*	78*	0	-79*
O=C(c1ccc(-c2ccccc2)cc1)C1CCCN(Cc2ccn[nH]2)C1 (stereo not given)	2	-3	-21	-19	-14	0
COC(=O)C1=C(c2ccc3ccccc3c2)C[C@@H]2CC[C@H]1N2C(=O)N1CCCCC1	10	20	25	-17	-14	-6
O=[N+]([O-])c1ccc(N(CCO)CCO)c2c1no[n+]2[O-]	·	27	0	99*	51*	-44
CN1C(=O)C(=Cc2sc(=O)n(-c3ccccc3)c2N(C)C)C(=O)N(C)C1=O	6	0	-10	24	19	-1
CN(Cc1cccc(-c2ccncc2)c1)C(=O)Oc1ccccc1Cc1ccccc1	·	·	·	·	2	·
Cc1cccc(-c2nc3ccc(C(=O)N4CCC5(CC4)OCCO5)cc3nc2-c2cccc(C)c2)c1	-8	2	18	56*	9	-6
COc1cccc(-c2sc3ccccc3c2-c2ccc(OCCN3CCOCC3)cc2)c1	-11	-1	30	26	19	-26
O=[N+]([O-])c1ccc(Cl)c([N+](=O)[O-])c1	43	5	58*	58*	7	-17
CC(=O)OC1CC2OC3C=C(C)CCC3(C)C1(C)C21CO1 (stereo not given)	·	·	93*	108*	72*	-19
SMILES	TRPM1 prom inh	EBV LMP1 NFkB	CF NFkB block	Peg3 promoter	HIF-2a block	KKLEB cytotox
O=c1[nH]c(O)c(/C=C2/C=CC(c3cc(Cl)ccc3Cl)=N2)c(=O)[nH]1	18	6	-83	-4	-8	-5
Brc1ccc(-[n+]2c(-c3ccccc3)cc(-c3ccccc3)cc2-c2ccccc2)cc1	70*	17	30	31	2	-9
CN1C(=O)/C(=C\c2ccc(N3CCCCCC3)cc2)C(=O)NC1=S	8	-13	6	78*	-19	-5
Cc1ccccc1-[n+]1c(-c2ccccc2)cc(-c2ccccc2)cc1-c1ccccc1	90*	?	37	37	-7	-6
O=c1[nH]c2ccccc2n1C1CCN(C(c2nnnn2C2CCCC2)C2CC2)CC1 (stereo not given)	·	·	12	11	-11	6
CC(C)C[C@H](NC(=O)[C@@H]1CCCN1C(=O)[C@@H](N)Cc1ccc(O)cc1)C(=O)NCC(N)=O	4	66*	14	-8	7	10
COc1ccc2[nH]c(C)c(CCNCc3cn(C)c4ccccc34)c2c1	47	16	39	87*	9	-19
O=c1[nH]c2ccccc2n1C1CCN(C(c2nnnn2C2CCCCC2)C2CC2)CC1 (stereo not given)	·	·	-3	41	-13	3
COc1ccc(-n2nnnc2C(CCSC)N2CCC3(CC2)C(=O)NCN3c2ccccc2)cc1 (stereo not given)	·	·	12	25	12	-16
CC(=O)OC1CCC2(C)C(CC(=O)C3C2CCC2(C)C(OC(C)=O)CCC32)C1 (stereo not given)	-14	-4	-31	-4	8	10
O=C(NN=Cc1ccc(N(CCCl)CCCl)cc1)c1cccc([N+](=O)[O-])c1	-2	27	12	32	2	-29
O=C1NC(=O)N(Cc2ccccc2Cl)C(=O)/C1=C/c1cccs1	56	6	43	60*	50*	-11
CSCCC(c1nnnn1C1CCCCC1)N1CCC(n2c(=O)[nH]c3ccccc32)CC1 (stereo not given)	·	·	33	46	-15	2
O=C1NC(=O)N(Cc2ccc(F)cc2)C(=O)/C1=C/c1cccs1	56	-2	30	42	20	12
C=C1C(=O)O[C@@H]2C[C@@H](C)[C@@H]3C=CC(=O)[C@@]3(C)[C@@H](OC(=O)CC(=O)O[C@H]3[C@@H]4C(=C)C(=O)O[C@@H]4C[C@@H](C)[C@@H]4C=CC(=O)[C@]43C)[C@H]12	98*	92*	80*	105*	97*	-37

Screening data deposited in PubChem BioAssay by several laboratories.
